For 96 compounds, Potency results are on record in PubChem BioAssay AID361 (National Center for Advancing Translational Sciences (NCATS), 2006).

Structures are written as SMILES. The campaign covered roughly 51,000 compounds. About 600 (1.2%) were called active. About 2% were inconclusive and are not listed. The list comes from a sample in which actives are over-represented; it also holds similar structures and randomly drawn compounds. A number with no mark means an inactive call. Rule as the data show it: active = potency below about 11 µM; inconclusive = mostly about 12 µM to 25 µM; inactive = weaker than that;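 the screen sought inhibitors and activators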.
Potency is read from the fitted curve at half-maximal effect.

This test has as its system pyruvate kinase (Bacillus stearothermophilus). In words: Pyruvate Kinase. The note with it: purified pyruvate kinase, luminescence ATP production; ribose 5-phosphate activator present at AC10. As to the method:
Pyruvate kinase (partially purified from Bacillus stearothermophilus) was assayed for its ability to generate ATP from ADP using phosphoenolpyruvate (PEP) as a substrate. ATP generation was detected in a coupled reaction by luciferase-mediated luminescence, an ATP-dependent process. Pyruvate kinase substrates, PEP and ADP, were present in the assay at Km and […]-fold below Km respectively. The enzyme was assayed at an intermediate level of activity to screen for inhibitors and activators. In addition, ribose 5 phosphate, a positive modulator of pyruvate kinase, was included in the assay at AC10 in order to identify possible potentiators.
NCGC Assay Protocol Summary:
Three uL of substrate mix (final concentration, 50 mM imidazole pH 7.2, 50 mM KCl, 7 mM MgCl2, 2 mM PEP, 0.1 mM ADP, 0.7 nM ribose 5 phosphate, 0.01% Tween 20, 0.05% BSA) was dispensed into 1536 well plates. 23 nL of compound were delivered by a pin tool and 1 uL of enzyme mix (final concentration, 10 nM pyruvate kinase, 50 mM imidazole pH 7.2, 0.05% BSA) was added. After centrifugation at 1000 rpm for less than a minute, plates were incubated at room temperature for 2 hours. Three uL of detection and kinase stop mix (PKLight, Cambrex) was added, the plates centrifuged, and luminescence read by a ViewLux (Perkin Elmer) at 5 second exposure/plate. Data were normalized to the controls for AC100 stimulation (5 uM ribose 5 phosphate) and to AC100 inhibition (110 uM luteolin).
As to `CCC(=O)Nc1ccc(C(=O)Nc2ccc3c(c2)C(=O)N(CC2CCCO2)C3=O)cc1` (stereo unspecified), the Potency is over 57 µM.
Turning to `C=CCn1c(COc2ccccc2)nnc1SCC(=O)NCC(=O)OCC`, the Potency is over 57 µM.
With `COCC(C)n1c(SCc2ccc(C(=O)OC)o2)nc2ccccc2c1=O` (stereo unspecified), the Potency is over 57 µM.
Next, `CN(CCc1ccccn1)S(=O)(=O)c1ccc2c3c(cccc13)C(=O)N2`: over 57 µM; `COC(=O)c1ccc2c(=O)n(CC3CCCO3)c(=S)[nH]c2c1` (stereo unspecified): over 57 µM.
Next, `CN(c1nc2ccccc2n2c(-c3ccco3)nnc12)S(=O)(=O)c1ccccc1`: over 57 µM; `O=C(O)CSCc1nc2ccccc2s1`: over 57 µM.
Turning to `Fc1ccc(-c2nnc3sc(-c4ccc5c(c4)OCO5)nn23)cc1`, the Potency was over 57 µM.
Next, `CCN(CC)C(=O)CSc1nnc(-c2ccc(S(=O)(=O)NCc3ccccc3Cl)cc2)o1`: over 57 µM.
On to `O=C(C1CCCO1)N1CCC(c2nc3ccccc3[nH]2)CC1` (stereo unspecified), for which the Potency is over 57 µM.
The result for `COc1ccc(-c2cn3ccsc3n2)cc1` reads 4.01 µM (active).
Next, `CCN(CC)S(=O)(=O)c1cccc(C(=O)NCC(=O)OCC(=O)NCc2ccccc2)c1`: over 57 µM; `COc1ccc2nc(N3CCCC(O)C3)c(C#N)cc2c1` (stereo unspecified): 41.4 µM; `CCn1c(CNC(=O)c2ccc(OC)c(OC)c2)nnc1SCC(=O)Nc1ccccc1`: over 57 µM.
Next, `CCCCN(C)C(=O)C1CCN(Cc2ccccn2)CC1`: over 57 µM; `C=CCc1cccc2cc(C(=O)N3CCN(C(=O)OCC)CC3)c(=O)oc12`: over 57 µM; `Fc1ccccc1OCCCCn1cncn1`: over 57 µM.
On to `COc1ccc(N2C(=O)c3cccc4cccc(c34)C2=O)nn1`, for which the Potency is over 57 µM.
In the case of `Cn1c(SCc2c(F)cccc2Cl)nnc1-c1cnccn1`, the Potency was over 57 µM.
Turning to `O=C1CC(Cc2ccccc2)C(=O)N1c1ccc(Cl)cn1` (stereo unspecified), the Potency is over 57 µM.
Next, `CSc1ccc(Cl)c(C(=O)OCC(=O)N2CC(C)OC(C)C2)c1` (stereo unspecified): over 57 µM; `O=C(CN1C(=O)C2C3C=CC(C3)C2C1=O)NCCc1ccccc1Cl` (stereo unspecified): over 57 µM.
As for `COc1ccc(OC)c(NC(=O)CN2CCN(C(=O)c3ccco3)CC2)c1`, the Potency is over 57 µM.
In the case of `Cc1c(C(=O)CN2CCOCC2)[nH]c2ccccc12`, the Potency is over 57 µM.
Next, `CCC(C)NC(=O)N[C@@H](CCSC)C(=O)O` (stereo partly specified): over 57 µM; `Cn1c(=O)c2c(n(Cc3ccccc3)c1=O)NC(=O)C2CC(=O)N1CCc2ccccc2C1` (stereo unspecified): over 57 µM.
As for `COc1ccc(C(=O)N(Cc2ccc(N(C)C)cc2)C2CCS(=O)(=O)C2)cc1` (stereo unspecified), the Potency is over 57 µM.
The result for `Cc1cc(Cl)c(S(=O)(=O)NCc2cccnc2)cc1OCC(N)=O` reads over 57 µM; that for `COc1ccccc1Cc1nc(-c2ccc(C)cc2)no1`, over 57 µM; that for `Cc1cccc(-n2ncc3c(N4CCc5ccccc54)ncnc32)c1`, over 57 µM.
The result for `CSc1nc(O)c(Cc2ccccc2)c(=O)[nH]1` reads over 25.6 µM.
The result for `Cc1cc(C)c(C#N)c(SCc2ccccc2C(=O)O)n1` reads over 57 µM; that for `Cc1cc(C)c2c(c1)cc(C)c1nnc(SCC(=O)Nc3cc(C)on3)n12`, over 57 µM; that for `CCOc1cc(C(=O)Nc2ncccn2)cc(OCC)c1OCC`, over 57 µM.
Take `O=c1c(F)cn(C2CCCO2)c(=O)n1Cc1ccccc1Cl` (stereo unspecified): the Potency was over 25.6 µM.
Next, `CC(C)c1nc(-c2ccccn2)no1`: over 57 µM.
The result for `Cc1cc(NC(=O)CSc2nnc(-c3ccc(Cl)s3)o2)no1` reads over 57 µM; that for `O=C(O)c1ccc(NC(=O)c2cccs2)cc1`, over 57 µM; that for `COc1ccc(CCNC(=O)CN2CCC(n3nnc4cc(F)ccc43)CC2)cc1OC`, over 57 µM.
The result for `CCN(CC)c1ccc2oc(=O)c(C)nc2c1` reads over 57 µM; that for `CC1Cn2c(nnc2-c2cccs2)S1` (stereo unspecified), over 57 µM.
Turning to `NC(=O)COc1ccc2c3c(c(=O)oc2c1)CCCCC3`, the Potency is over 57 µM.
The result for `COc1ccc(N=Cc2c(O)[nH]c3ccccc23)cc1OC` reads 4.61 µM (active); that for `CCCCC(CC)C(=O)Nc1ccc(Cl)cn1` (stereo unspecified), over 57 µM.
Next, `CCc1nnc(NC(=O)CSc2nnc(-c3ccncc3)n2Cc2ccccc2)s1`: over 57 µM.
The result for `Cn1c(=O)c2c(nc(N3CCCCCC3)n2CC(O)COc2ccc(Cl)cc2)n(C)c1=O` (stereo unspecified) reads over 57 µM; that for `COc1ccc(-c2cc3n(n2)CCc2nc4ccccc4n2-3)cc1`, 1.66 µM (active).
Take `COC(=O)c1ccc2c(c1)S(=O)(=O)NC(=NCCCN1CCOCC1)S2`: the Potency is over 57 µM.
Next, `CCOC(=O)C1CCN(C(=O)c2oc3ccc(S(=O)(=O)N4CCCCCC4)cc3c2C)CC1`: over 57 µM.
On to `O=C(Nc1cnn(Cc2ccc(Cl)cc2)c1)C1CCCC1`, for which the Potency was over 57 µM.
The result for `CCc1ccccc1NC(=O)CSc1nnc([C@@H](NC(=O)OC(C)(C)C)C(C)CC)o1` (stereo partly specified) reads over 57 µM.
Next, `CC(C(=O)Nc1ccccc1-c1ccccc1)N1CCOCC1` (stereo unspecified): over 57 µM; `O=C(OC1CCOC1=O)c1ccc(-c2nc3ccccc3s2)s1` (stereo unspecified): 4.84 µM (active); `Clc1ccc(CSc2nnc([C@@H]3CCCN3)o2)cc1`: over 57 µM.
For the compound `O=C(Nc1ccc(Cl)cn1)c1cnn2cccnc12`, the Potency was 8.73 µM (active).
Next, `O=C(Nn1cc(C(=O)N2CCN(c3ccccc3F)CC2)c2ccccc2c1=O)c1cnccn1`: over 57 µM; `O=C(Nc1ncccn1)c1cccs1`: over 57 µM; `Cc1ccsc1C(=O)OCC(=O)c1cc(C)n(CC2CCCO2)c1C` (stereo unspecified): 0.617 µM (active).
Next, `CN(C)CCCNc1c2c(c(C#N)c3nc4ccccc4n13)CCC2`: over 57 µM.
The result for `Cc1nnc(SCC(N)=O)n1CC1CCCO1` (stereo unspecified) reads over 57 µM; that for `CC(NCCO)C(=O)C12CC3CC(CC(C3)C1)C2` (stereo unspecified), over 57 µM.
Take `CC1CCCN(C(=O)Cn2c(=O)oc3ccccc32)C1` (stereo unspecified): the Potency is over 57 µM.
On to `FC(F)(F)c1nnc2sc(-c3ccco3)nn12`, for which the Potency was over 57 µM.
Next, `Cc1cc(C)nc(N2CCN(c3ncnc4c3oc3ccccc34)CC2)n1`: over 57 µM; `CCOC(=O)c1sc(NC(=O)c2cc(S(=O)(=O)N3CCOCC3)ccc2C)nc1C`: over 57 µM.
The result for `Cc1ccc(C(=O)NCC2CCCO2)o1` (stereo unspecified) reads over 57 µM.
Next, `COc1ccc(NC2CC(=O)N(C)C2=O)cc1` (stereo unspecified): over 25.6 µM; `Cc1cccc(-c2noc(-c3ccc(F)cc3)n2)c1`: 10.4 µM (active); `COC(=O)C(CC(=O)Nc1cc(C)ccc1C)Nc1ccccc1OC` (stereo unspecified): over 57 µM.
`Cc1cc(C)n(C(=O)c2ccc(C)c(S(=O)(=O)N3CCOCC3)c2)n1`: the Potency was over 57 µM.
Next, `CCOC(=O)C1CCN(c2ncnc3c2oc2ccc(Br)cc23)CC1`: 10.6 µM (active).
As to `COc1cccc(NC(=O)c2ccccc2SC)c1`, the Potency is over 57 µM.
The result for `CNC(=O)CSc1nnc(CCc2ccccc2)n1-c1ccccc1` reads over 57 µM; that for `Cc1cc(C)c2nc(SCCC#N)nc(C)c2c1`, 48.9 µM.
The result for `O=C(CN1CCN(C(=O)c2cccc(F)c2)CC1)Nc1ccccc1F` reads over 57 µM.
Next, `Cn1c(=O)c(=O)n(C)c2cc(S(=O)(=O)NCCc3ccccc3)ccc21`: over 57 µM; `CNC(=O)C1CC(=O)N(Cc2ccc3c(c2)OCO3)C(=Nc2ccc(F)cc2)S1` (stereo unspecified): over 57 µM; `CCCCc1cc(=O)oc2cc(C)cc(OCc3nn[nH]n3)c12`: over 57 µM.
In the case of `C=CCN(CC=C)C(=O)CN1C(=O)c2ccccc2C1=O`, the Potency is over 57 µM.
The result for `COC(=O)c1[nH]c2ccccc2c1NS(=O)(=O)c1ccc(OC)cc1OC` reads over 57 µM; that for `CCOC(=O)N1CCC(NC(=O)c2ccc3nc(N4CCOCC4)sc3c2)CC1`, over 57 µM.
The result for `CCOC(=O)c1sc2nc(CSCC(=O)OCc3ccc(C(=O)OC)o3)[nH]c(=O)c2c1C` reads over 57 µM; that for `Cn1c(C(=O)NCCN2CCc3ccccc3C2)cc2c(=O)[nH]c3ccccc3c21`, 9.21 µM (active); that for `O=C(c1cccs1)N1CCC(c2nc3ccccc3s2)CC1`, over 57 µM.
In the case of `COC(=O)c1sc(NC(=O)c2ccc(OC)cc2OC)nc1C`, the Potency is 0.093 µM (active).
On to `Cc1nc(-c2ccc(NC(=O)c3cccs3)cc2)cs1`, for which the Potency is 2.04 µM (active).
Turning to `CN1CCN(c2ccc(NC(=O)COc3ccc(Cl)cc3Cl)cc2)CC1`, the Potency was over 57 µM.
Next, `Cc1ccc(NC(=O)CS(=O)CC(=O)N(c2ccccc2)C(C)C(=O)NC2CCCC2)cc1` (stereo unspecified): over 57 µM; `Cc1ccccc1-n1c(SCC(=O)NCc2cccs2)nnc1-c1ccncc1`: over 57 µM.
Consider `COc1ccc2nc(NC(=O)c3ccc(Br)s3)sc2c1`, for which the Potency was over 11.4 µM.
Regarding `O=C(NCc1ccccc1)C1C(=O)N(Cc2ccccc2)C(=O)C1C1(O)CCCC1` (stereo unspecified), the Potency is over 25.6 µM.
Next, `O=C(CSc1nnc(-c2cccs2)n1-c1ccccc1)N1CCN(C(=O)c2ccco2)CC1`: over 57 µM; `Cc1nn2c3cc(N4CCOCC4)ccc3nc2c2ccccc12`: 2.65 µM (active).
Next, `c1c2c(cc3sc(N4CCCCC4)nc13)OCCO2`: 1.52 µM (active); `CCCC(=O)Nc1cccc(-c2cn3ccsc3n2)c1`: 49.6 µM; `COc1ccc(OC)c2c(N)c(C#N)c(C(F)(F)C(F)(F)F)nc12`: over 25.6 µM.
